High-throughput results from PubChem.
WT yeast gro inh: growth inhibition of WT yeast, mitochondrial fusion screen; 2.1% of 190,000 active; mitochondrial fusion phenotypic screen, WT strain; AID 1362; inhibition, % at 10 µM; in the data active means inhibition above about 58%; tested in S. cerevisiae
ROMK mod: human ROMK K+ channel modulation, primary screen | P48048 | Tet-inducible ROMK, thallium flux fluorescence; actives lie on both sides | B-score at 10 µM | 2% of 130,000 active;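 active means signal ratio slope over the read window, or its plate-corrected B-score, at least 3 SD from the plate mean, either direction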;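 further: B-score of the F/F0 ratio slope over 7 to 12 s after thallium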
Target sequence (P48048 whole entry, looked up): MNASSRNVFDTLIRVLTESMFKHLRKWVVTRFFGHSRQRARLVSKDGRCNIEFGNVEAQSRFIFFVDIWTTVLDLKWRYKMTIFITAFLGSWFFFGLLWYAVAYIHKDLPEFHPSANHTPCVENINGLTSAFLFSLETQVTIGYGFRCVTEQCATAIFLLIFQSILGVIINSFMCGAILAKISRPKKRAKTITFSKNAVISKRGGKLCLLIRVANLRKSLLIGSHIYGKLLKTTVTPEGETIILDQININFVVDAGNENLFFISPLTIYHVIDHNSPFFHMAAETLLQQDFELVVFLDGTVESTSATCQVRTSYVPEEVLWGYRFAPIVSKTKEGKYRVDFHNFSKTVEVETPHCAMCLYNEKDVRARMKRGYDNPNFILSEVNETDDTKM
Insulin prom up: MIN6 insulin promoter up-regulation. AID 1625. MIN6 insulin promoter-GFP reporter, high-content imaging; stronger effect = higher value. z-score at 5 µM. 0.3% of 190,000 active;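 active means z-score above 3 at 5 µM with at least 500 cells counted in the well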
INS promoter inh: TRM-6 insulin promoter activity inhibition; 0.9% of 130,000 active; TRM-6 cells (human fetal islet line), insulin promoter-eGFP reporter, imaging; reporter expression induced with tamoxifen; AID 1273; inhibition, % at 2 µM;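 active means inhibition above the mean plus 3 SD, with well images judged a real hit on visual review, cut at about 60% in these data, passing the limit was not always enough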
L major viab: reduces viability of Leishmania major promastigotes; inhibition, % at 10 µM; AID 1063; resazurin fluorescence viability; 9% of 200,000 active; in the data active means inhibition above about 50%;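 further: promastigotes grown with compound for 44 hours at 28 °C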
Cl transport mod: modulates chloride dependent transport by human KCC2; KCC2 cells, thallium flux FluoZin-2 fluorescence; B-score of Tl+ flux slope (higher = more flux/activation; lower = inhibition) at 10 µM; 2.2% of 190,000 active;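 active means thallium flux slope and its plate-corrected score both differing from the plate sample mean at a set confidence after two filtering rounds, in either direction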;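 further: slope of fluorescence scaled to starting intensity during 10 to 20 s after thallium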
Numbers without * were called inactive; i = inactive; ? = inconclusive; nt = not tested or not shown. A selection: hits, their analogues and other compounds. The true share with any hit is near 12%.

SMILES	WT yeast gro inh	ROMK mod	Insulin prom up	INS promoter inh	L major viab	Cl transport mod
CN(C(=O)c1ccc(OC2CCN(CCc3ccccc3)CC2)cc1)C1CCCCC1	9	-1.2	0.02	-22	91*	0.087
Cc1ccc(C)c(N2CCN(C(=O)C3CCCCN3S(=O)(=O)c3ccc(F)cc3)CC2)c1 (stereo not given)	64*	-1.3	0.12	-68	5	nt
CC(=O)NC(c1ccc(Cl)cc1)c1c(O)ccc2ccc(O)cc12 (stereo not given)	-12	-1.5	11*	nt	44	0.35
O=C(Cc1ccccc1)Nc1ccc(N2CCOCC2)cc1N1CCOCC1	3	nt	0.01	6	-4	0.42
COc1ccc(-n2nnnc2SCC(=O)Nc2ccccc2N2CCOCC2)cc1	7	-0.86	0.02	nt	99*	1.5
O=C1CC(c2ccccc2F)c2cc3c(cc2N1)CCC3 (stereo not given)	10	nt	-0.28	nt	97*	-0.13
COc1ccc(-n2c(-c3ccc(Cl)cc3)c[n+]3c2CCc2ccccc2-3)cc1	4	-2.6	?	57	100*	-0.64
COC(=O)c1ccccc1N=Nc1c(N)[nH][nH]c1=O	nt	nt	-0.04	nt	nt	0.67
Cc1ccsc1/C=N/Nc1nc(Cl)c(Cl)cc1Cl	6	nt	-0.73	19	0	3.6
O=C(O)CC1=C(Nc2ccccc2)C(=O)N(c2ccccc2)C1c1ccc(F)cc1 (stereo not given)	-2	-0.38	0.13	29	1	i
CCCn1c(NC(=O)c2ccc(Br)cc2)nc2ccccc21	7	-0.037	-0.47	22	9	1.1
CC1Cc2ccccc2N1C(=O)Cn1c(=O)cc(O)c2ccccc21 (stereo not given)	97*	nt	nt	-28	-8	-1.4
CN(Cc1ccccc1)C(=S)NC(=O)c1ccc(-c2ccccc2)cc1	-5	nt	-0.59	nt	3	29*
Cc1ccc(NC(=O)CSc2ccc(-c3cccnc3)nn2)cc1Cl	-3	nt	-0.54	31	2	0.18
COc1ccc2oc(=O)c(C(=O)OCC(=O)c3ccc([N+](=O)[O-])cc3)cc2c1	-1	0.98	0.44	nt	-3	0.2
Cc1nn(-c2ccccc2)c(=S)c2ccccc12	-12	nt	-0.14	38	71*	-0.37
COc1ccc(C(=O)c2sc(NC(C)C)nc2N)cc1OC	-7	-4.2*	0.88	14	15	nt
O=C(Nc1nccs1)C1CCN(S(=O)(=O)c2ccc3c(c2)OCCCO3)CC1	-2	nt	1.5	25	16	-0.054
O=C(COC(=O)c1cccc(S(=O)(=O)N2CCN(c3ccccc3)CC2)c1)NCC1CCCO1 (stereo not given)	nt	nt	-0.12	nt	nt	-0.79
O=C(CN(CC(=O)N1CCOCC1)S(=O)(=O)c1ccc(Br)s1)N1CCOCC1	-8	0.36	nt	-431	-4	0.62
O=C(CSc1nc2ccccc2[nH]1)Nc1ccc2c(c1)CCC2	2	-0.032	-0.45	21	76*	0.5
CCc1c(C(C)S(=O)(=O)c2ccccc2)[nH]c(=O)n1CC (stereo not given)	-3	0.092	0.54	nt	-3	0.48
Cc1nnn(C23CC4CC(CC(CC(=O)Nc5ccc(C)c(Cl)c5)(C4)C2)C3)n1	21	-1	-0.14	-7	95*	-0.12
O=C(Nc1nc(-c2ccccc2)cs1)C1CCCCN1S(=O)(=O)c1ccc(Cl)cc1 (stereo not given)	43	-0.5	-0.75	-14	100*	-1.7
O=C(COc1cc(Cl)c(Cl)cc1Cl)NC(=O)Nc1ccc2c(c1)OCCO2	-15	-0.54	-0.27	4	63*	-0.039
SMILES	WT yeast gro inh	ROMK mod	Insulin prom up	INS promoter inh	L major viab	Cl transport mod
Cc1cc(=O)oc2cc(OCc3ccc(C(=O)N4CCN(c5ccccc5)CC4)cc3)ccc12	37	-0.8	-0.12	-14	65*	0.016
N=c1c(S(=O)(=O)c2ccccc2)cc2c(=O)n3ccccc3nc2n1Cc1ccco1	3	0.69	0.12	nt	45	0.038
Cc1ccc(S(=O)(=O)N2CCN(S(=O)(=O)N3CCCCC3)CC2)cc1	5	nt	0.46	30	-4	-0.47
CCOC(=O)c1cc(NC(=O)Nc2ccc(OC)c(OC)c2)c(C)nc1C	-18	0.19	-0.03	50	1	-0.76
CC(=O)Nc1ccc(C(=O)OCC(=O)N(Cc2ccccc2)C(C)(C)C)cc1	-4	0.0058	0.69	53	67*	-0.18
Cc1cccc(N2CCN(Cc3nc(-c4ccc(F)cc4F)oc3C)CC2)n1	25	0.021	0.43	nt	0	-0.44
COc1cccc(NC(=O)c2cc(-c3ccncc3)nc3c(C)cc(C)cc23)c1	19	-0.043	-0.75	nt	55*	-0.057
O=C(Nc1nnc(C2CC2)s1)c1ccc(Cl)c(S(=O)(=O)N2CCc3ccccc3C2)c1	-18	-0.37	0.25	60*	-5	-0.47
COc1ccc(C2SCC(C(=O)O)N2C(C)=O)cc1 (stereo not given)	-7	-0.046	-0.81	nt	-5	-0.01
CC(=O)N1CCN(c2ccc(S(=O)(=O)NCCN(C(C)C)C(C)C)cc2[N+](=O)[O-])CC1	-3	0.24	-0.25	-69	-2	0.84
O=C(c1cccnc1Cl)N(Cc1ccccc1)Cc1ccccc1	0	-0.62	nt	29	9	-0.22
CS(=O)(=O)c1nc2ccccc2n1Cc1ccccc1	94*	nt	-0.31	14	-3	0.84
CCOC(=O)c1ccc(S(=O)(=O)N2CCN(C(C)=O)CC2)cc1	-2	-0.23	-0.35	-22	-3	-1.5
Cc1ccc(Cn2c(O)c(N=NC(=S)Nc3ccccc3F)c3cc(S(=O)(=O)N4CCOCC4)ccc32)cc1	18	-0.3	-0.96	nt	3	6.7
Clc1ccccc1OCCN1CCC(Cc2ccccc2)CC1	63	-0.28	-0.06	nt	90*	1.4
COc1cc(CNCc2cccnc2)ccc1OCc1ccccc1	11	-0.31	1.8	-55	96*	0.83
COc1ccc(/C(C)=N\NS(=O)(=O)c2ccccc2)cc1OC	-3	nt	-0.13	-8	37	0.059
Cc1cc(Cl)ccc1C(=O)C1CCCN(C(=O)/C=C/c2cnn(C)c2)C1 (stereo not given)	-10	nt	-0.72	nt	3	1.4
CC1CC(N(C(=O)c2ccc(Cl)cc2)c2ccccc2)c2ccccc2N1C(=O)c1ccco1 (stereo not given)	84*	nt	-1.4	-129	57*	-0.35
O=C(NCCCN1CCOCC1)c1cn(-c2ccccc2)nc1-c1cccs1	0	2.1	-0.7	16	1	0.64
CC1CCCN(Cc2c(O)ccc3c4c(c(=O)oc23)CCCC4)C1 (stereo not given)	nt	nt	nt	nt	nt	-0.83
COc1cccc(OCCNC(=O)c2cc([N+](=O)[O-])cc([N+](=O)[O-])c2)c1	19	0.68	-0.37	33	83*	-1.1
Cc1ccc(NC(=O)CSc2ncn[nH]2)cc1	-7	0.041	0.92	-83	15	0.42
CN(C)CCCNC(=O)COc1ccc(Br)cc1Cl	-10	0.11	0.11	-11	91*	0.15
CCc1ccccc1NC(=S)N(CCc1ccncc1)C(C)C	6	-0.3	0.08	nt	0	0.52
N#Cc1c(N)nc2c3c(sc(=N)c2c1N)NC(=O)CC3c1c(F)cccc1Cl (stereo not given)	20	nt	-1.3	-33	100*	1.7
CN1CCN(C(=O)C2=C[C@@H](c3coc4ccccc4c3=O)C[C@@H](OCCCCO)O2)CC1	6	nt	1.1	nt	-2	0.98
